Results from PubChem BioAssay (NCI).
Compounds without any hit were thinned out: in the full panel of roughly 79,000, 15% have a hit. Unmarked numbers belong to inactive results. Active and inactive are the calls of the source. Cut-off read from the data, not from the text of the source: active = growth inhibition above about 70%; inactive = the rest.

Key:
[1] = NCI Yeast Anticancer Drug Screen. Data for the rad50 strain (AID 155);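 note: 0% = growth of vehicle-only cultures of the same strain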; conditions: S. cerevisiae rad50 strain growth inhibition, active compounds read high
How it was run: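 Genetically altered yeast (DNA repair pathway); compound treatment; growth inhibition vs vehicle ctrl.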

[2] = NCI Yeast Anticancer Drug Screen. Data for the mec2-1 strain (AID 157); conditions: S. cerevisiae mec2-1 strain, active compounds read high
How it was run: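 Cells of the genetically defined mec2-1 yeast strain are incubated with test compound. Inhibition of growth is calculated against vehicle-treated controls.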

[3] = NCI Yeast Anticancer Drug Screen. Data for the sgs1 mgt1 strain (AID 161);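 note: 0% = growth of cultures given vehicle only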; conditions: S. cerevisiae sgs1 mgt1 strain, active compounds read high
How it was run: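 Inhibition of yeast growth, normalised to vehicle-treated controls, is reported for a strain bearing genetic alterations in DNA damage repair.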

[4] = NCI Yeast Anticancer Drug Screen. Data for the cln2 rad14 strain (AID 165);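 note: 0% = growth equal to vehicle treated cultures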; conditions: S. cerevisiae cln2 rad14 strain, active compounds read high
How it was run: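 The screen exposed genetically defined yeast (cln2 rad14) to test compounds and scored growth inhibition relative to vehicle-treated controls.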

[5] = NCI Yeast Anticancer Drug Screen. Data for the bub3 strain (AID 167); conditions: S. cerevisiae bub3 mutant strain, active compounds read high
How it was run: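 Yeast carrying a defined mutation is treated with each compound, and growth is compared with that of vehicle-exposed cells to give inhibition.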

[6] = NCI Yeast Anticancer Drug Screen. Data for the mlh1 rad18 strain (AID 175); conditions: S. cerevisiae mlh1 rad18 strain growth inhibition, active compounds read high
How it was run: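 Compound-treated yeast growth, normalised to vehicle controls. Strain bears defined DNA repair mutations.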

[7] = at 5.0 µM (retest, dose inferred, filed as 0.5)
[8] = at 50.0 µM (retest, dose inferred, filed as 5.0)

Compound | growth inhibition [1, 7] | growth inhibition [1, 8] | growth inhibition ([1]; at 50.0 µM) | growth inhibition [2, 7] | growth inhibition [2, 8] | growth inhibition ([2]; at 50.0 µM) | growth inhibition [3, 7] | growth inhibition [3, 8] | growth inhibition ([3]; at 50.0 µM) | growth inhibition [4, 7] | growth inhibition [4, 8] | growth inhibition ([4]; at 50.0 µM) | growth inhibition [5, 7] | growth inhibition [5, 8] | growth inhibition ([5]; at 50.0 µM) | growth inhibition [6, 7] | growth inhibition [6, 8] | growth inhibition ([6]; at 50.0 µM)
O=C(O)CC(CCCc1ccccc1)C(=O)O (configuration not stated) | -1% | -3% | -7.45% | -41% | -3% | 15.4% | -1% | -4% | -10.8% | -2% | -1% | 40.9% | -5% | -7% | -1.1% | 0% | -4% | 2.55%
c1ccc2c(c1)C[n+]1ccc3ccccc3c1-c1c3ccccc3cc[n+]1C2 | 8% | 28% | 64.2% | 6% | 20% | 13.4% | 11% | 40% | 69.8% | 1% | 18% | 53% | -2% | 4% | 7.85% | 7% | 21% | 65.8%
C(C#Cc1ccccc1)#CCc1ccccc1 | 2% | 17% | 19% | 7% | 16% | 28.9% | 1% | 39% | 54.6% | 1% | 7% | 6.5% | 1% | 13% | 47.2% | -1% | 21% | 74.1% (active)
CCCCCCCCCCCC1C(C#N)C(=O)NC(=O)C1C#N (configuration not stated) | 92% (active) | 92% (active) | 49.3% | 90% (active) | 92% (active) | 5.4% | 87% (active) | 92% (active) | 64.7% | 73% (active) | 82% (active) | -8.05% | 78% (active) | 86% (active) | -27.9% | 87% (active) | 90% (active) | 26%
CN(C)c1ccc(C2ON=C(c3ccccc3)N2C23CC4CC(CC(C4)C2)C3)cc1 (configuration not stated) | 0% | 36% | -11.6% | -11% | 3% | -3.05% | -5% | 33% | -7.15% | 8% | 2% | 55.3% | 14% | 13% | -11.1% | 4% | 5% | -24%
CCN(CC)Cc1c(-c2ccccc2)oc(-c2ccccc2)c1CN(CC)CC | -15% | 33% | 64.7% | 1% | 2% | -0.45% | -15% | 33% | -5.75% | -2% | -1% | -9.8% | 1% | 8% | 36.4% | 2% | 32% | 67.4%
Cc1ccc(-n2cc(-c3ccc(Cl)cc3)c3c(N)ncnc32)cc1 | 37% | 95% (active) | 97.1% (active) | 15% | 97% (active) | 94.8% (active) | 60% | 94% (active) | 98.3% (active) | -3% | 96% (active) | 88.3% (active) | 14% | 97% (active) | 92% (active) | 30% | 95% (active) | 96.8% (active)
COC(=O)c1n[nH]c(C)c1N=NN1CCC(C(N)=O)CC1 | 30% | 98% (active) | 98.3% (active) | -8% | 99% (active) | 99.2% (active) | -13% | 99% (active) | 98.8% (active) | -1% | 99% (active) | 97.8% (active) | -5% | 98% (active) | 98.2% (active) | 36% | 99% (active) | 99.2% (active)
CCOc1ccc2c(c1)[n+]([O-])c(-c1ccc(Cl)cc1)c(N)[n+]2[O-] | 24% | 99% (active) | 99.2% (active) | 23% | 99% (active) | 98.2% (active) | 50% | 100% (active) | 99.3% (active) | 34% | 98% (active) | 98.8% (active) | 63% | 99% (active) | 99.2% (active) | 68% | 99% (active) | 98.8% (active)
